NS1 inh: blocks influenza NS1 protein function; Potency, µM (highest dose often 46.1 µM), without a hit: at the top dose activity, positive = more growth; actives 0.4% (n = 270,000); calls by dose curve; also: potency is read from the fitted curve at half-maximal effect; actives are rising curves; nearly all actives have a fitted effect of over 50% in size
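A cell-based growth assay was used: compounds that relieve NS1-induced slow growth of budding yeast raise OD600. Assay medium was yeast nitrogen base with ammonium sulphate and -URA supplement, pH 6.0, with 2% galactose.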
Shiga inhibitor: inhibitors of Shiga toxin in Vero cells; inhibition, % at 38.7 µM; Vero cells, Shiga toxin protein synthesis inhibition reporter; actives 9.2% (n = 290,000); in the data active = inhibition mostly above about 28%, no sharp cut-off; inactive = mostly below about 43%; also: 0% is about no effect
Cycloheximide cs: affects cycloheximide protein synthesis inhibition readout, counter-screen; max response, %; cell reporter, cycloheximide protein synthesis inhibition counterscreen; actives 12% (n = 300,000); in the data active = max response mostly above about 13%, no sharp cut-off; inactive = mostly below about 14%; also: read at 38.3 µM for the half of the compounds with a filed dose; 0% is about no effect
LmPK inh: LmPK (Leishmania mexicana) enzyme inhibition; Q27686; purified LmPK, Kinase-Glo ATP luminescence, 1 h; Potency, µM (highest dose often 57.5 µM), for the others: at the top dose activity change, negative = inhibition, hits mostly inhibitors; actives 0.37% (n = 290,000); also: potency is read from the fitted curve at half-maximal effect; % is scaled to controls: 0 for no effect and ±100 for the full control effect
Target sequence (Q27686 whole entry, looked up): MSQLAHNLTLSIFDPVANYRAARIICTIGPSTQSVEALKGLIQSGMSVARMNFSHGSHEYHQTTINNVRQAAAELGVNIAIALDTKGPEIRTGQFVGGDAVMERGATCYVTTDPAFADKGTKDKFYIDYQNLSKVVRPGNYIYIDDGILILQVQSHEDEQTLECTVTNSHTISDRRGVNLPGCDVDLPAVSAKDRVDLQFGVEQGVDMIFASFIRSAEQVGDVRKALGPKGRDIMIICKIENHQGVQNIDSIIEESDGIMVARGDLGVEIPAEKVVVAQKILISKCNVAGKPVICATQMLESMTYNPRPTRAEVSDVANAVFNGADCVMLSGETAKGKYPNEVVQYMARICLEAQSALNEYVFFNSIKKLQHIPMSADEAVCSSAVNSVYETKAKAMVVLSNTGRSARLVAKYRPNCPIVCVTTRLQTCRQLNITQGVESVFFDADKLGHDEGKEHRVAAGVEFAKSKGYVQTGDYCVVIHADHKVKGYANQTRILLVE
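Purified LmPK (0.1 nM) with 0.5 mM PEP and 0.1 mM ADP in imidazole buffer pH 7.2 with MgCl2/KCl, 1 h at room temperature. ATP formed was read by luciferase luminescence and normalized to no-enzyme and uninhibited controls.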
SARS PLP yeast: SARS-CoV PLP inhibition in yeast | AID 485353 | actives 0.19% (n = 330,000) | Potency, µM (titrated, usually from 32.9 µM), without a hit: at the top dose activity, positive = growth rescue, actives largely listed as activators | S. cerevisiae expressing SARS-CoV PLpro, growth rescue; calls by dose curve; also: potency is read from the fitted curve at half-maximal effect; 0% is about no effect; nearly all actives have a fitted effect of over 55% in size
Tb PYK inh: inhibitors of Trypanosoma brucei pyruvate kinase. TbPYK enzyme, Kinase-Glo Plus ATP luminescence, 45 min. Q57TT1. Potency, µM (highest dose often 76.8 µM), without a hit: at the top dose activity, negative = inhibition, most hits filed as inhibitors. actives 0.12% (n = 410,000); also: potency is read from the fitted curve at half-maximal effect; % is scaled to controls: 0 for no effect and ±100 for the full control effect; nearly all actives have a fitted effect of over 50% in size
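Assay buffer: 50 mM TEA pH 7.2, 100 mM KCl, 10 mM MgCl2, 0.05% BSA, 0.01% Tween-20. Pyruvate kinase from T. brucei plus substrate met compound, then ADP (130 uM final). Luminescence was read post 45 min RT.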
* = called active by the depositor; [ ] = another dose, or the depositor's remark. Shown is part of a subset that was picked to be rich in hits. Unless noted, calls follow the shape of the dose curve; as a rule, active = well fitted curve in the direction sought with a large enough effect; inconclusive = small, poorly fitted or top-dose-only effect, or another doubt; inactive = no such curve, though single readings can be large; an effect the other way counts as inactive or inconclusive.

`CN(C)CCCN1C(=O)c2oc3ccccc3c(=O)c2C1c1cccs1` (centres undefined) gave NS1 inh -37.8%, Shiga inhibitor 23.8*, Cycloheximide cs 22.0*, LmPK inh -2.9%, SARS PLP yeast 0.1% and Tb PYK inh -13.9%.
COc1ccc(-c2nc3ccccn3c2C=O)cc1 was read as NS1 inh -10.6%, Shiga inhibitor 69.6*, Cycloheximide cs 45.3*, LmPK inh -29.9%, SARS PLP yeast -34.4% and Tb PYK inh -0.1%.
`CC(=O)N1CCCc2cc(S(=O)(=O)N3CCC(C(=O)Nc4cccc(Cl)c4C)CC3)ccc21` gave Tb PYK inh -9.3%.
Screening Cc1noc(C)c1S(=O)(=O)N(C)C[C@H]1Oc2c(NC(=O)C3CCCCC3)cccc2C(=O)N([C@H](C)CO)C[C@@H]1C returned SARS PLP yeast 3.5% and Tb PYK inh 3.2%.
Screening COc1ccc(OCc2cc(C(=O)N(C)C(C)c3ccon3)no2)c(Cl)c1 (centres undefined) returned NS1 inh -17.5%, Shiga inhibitor 72.5*, Cycloheximide cs 34.3*, LmPK inh -13.2%, SARS PLP yeast 12.2% and Tb PYK inh -2.9%.
Screening CC(=O)c1c(C)[nH]c(C(=O)Nc2ccc(C)cc2Br)c1C returned NS1 inh -3.3%, Shiga inhibitor 66.0*, Cycloheximide cs 24.8*, LmPK inh 10.7%, SARS PLP yeast -8.3% and Tb PYK inh 0.1%.
`Cc1ccnc(Nc2nc(-c3ccc(O)c(O)c3)cs2)c1` gave NS1 inh 26.9%, Shiga inhibitor 96.8*, Cycloheximide cs 40.1*, LmPK inh inconclusive, SARS PLP yeast -4.9% and Tb PYK inh -6.6%.
For COc1ccc(NC(=O)c2ccc(C)o2)c([N+](=O)[O-])c1 the results were NS1 inh 2.6%, Shiga inhibitor 39.5, Cycloheximide cs 22.3*, LmPK inh -14.0%, SARS PLP yeast 13.0% and Tb PYK inh -6.1%.
Screening Cc1ccc(C)c(NC(=S)NNC(=O)c2sccc2C)c1 returned NS1 inh -4.4%, Shiga inhibitor 120.7*, Cycloheximide cs 28.8*, LmPK inh -13.7%, SARS PLP yeast 1.3% and Tb PYK inh -5.6%.
`Cc1nc(NC(=O)CN2CCOCC2)sc1-c1ccccc1` gave NS1 inh -7.0%, Shiga inhibitor 76.5, Cycloheximide cs 26.4*, LmPK inh -0.1%, SARS PLP yeast -6.4% and Tb PYK inh -8.9%.
`O=S(=O)(/N=C(/Nc1ccccn1)c1ccccc1)c1ccc(F)cc1` gave NS1 inh 3.0%, Shiga inhibitor 22.1*, Cycloheximide cs 12.3, LmPK inh -0.1%, SARS PLP yeast 13.1% and Tb PYK inh -1.6%.
CCOC(=O)CC[C@H](NC(=O)Cn1cnc2c(SC)nc(N)nc21)C(=O)OCC was read as SARS PLP yeast -5.1% and Tb PYK inh 0.3%.
COc1ccc(OCc2cc(C(=O)N(C)CC3CCCCO3)no2)c(Cl)c1 (centres undefined) was read as NS1 inh -22.7%, Shiga inhibitor 78.6*, Cycloheximide cs 48.3*, LmPK inh 0.4%, SARS PLP yeast -2.4% and Tb PYK inh -5.8%.
Screening Cc1ccc(C(=O)N/C(=C\c2ccc(-c3ccccc3[N+](=O)[O-])o2)C(=O)NCCN(C)C)cc1 returned NS1 inh -13.5%, Shiga inhibitor 18.2, Cycloheximide cs 12.5*, LmPK inh -8.9%, SARS PLP yeast -6.2% and Tb PYK inh -1.1%.
Screening COc1ccc(/C=N/NC(=O)c2ccccc2)cc1CN1CCN(c2ccc(F)cc2)CC1 returned NS1 inh -3.4%, Shiga inhibitor 24.6, Cycloheximide cs 12.4*, LmPK inh 1.0%, SARS PLP yeast 2.4% and Tb PYK inh -12.8%.
CCCN1CCN(c2nnc(-n3cccc3C(=O)Nc3cc(Cl)ccc3C)s2)CC1 was read as Tb PYK inh -14.5%[15.4 µM].
Screening COc1cc(C(=O)Oc2ccccc2/C=N/NC(=O)c2ccc(Cl)cc2)cc(OC)c1OC returned NS1 inh -1.3%, Shiga inhibitor 54.9*, Cycloheximide cs 15.4*, LmPK inh 0.8%, SARS PLP yeast 4.1% and Tb PYK inh -3.3%.
Screening CCOC(=O)c1cc(C(=O)OCC)cc(-n2cc(O)c(C(=O)OCC)n2)c1 returned NS1 inh 10.8%, Shiga inhibitor -7.8, Cycloheximide cs -0.8, LmPK inh 2.5%, SARS PLP yeast -3.9% and Tb PYK inh 5.9%.
For O=C(COC(=O)c1ccccn1)Nc1nc(-c2ccccc2)cs1 the results were NS1 inh -77.0%, Shiga inhibitor 80.7*, Cycloheximide cs 41.5*, LmPK inh -7.4%, SARS PLP yeast -7.9% and Tb PYK inh 3.5%.
COc1cc(SC)ccc1C(=O)N1CCC(Cc2ccccc2)CC1 was read as Shiga inhibitor -8.3 and Cycloheximide cs 4.9.
`O=C(Nc1ccccc1)c1ccc(COc2ccccc2)cc1` gave NS1 inh 1.9%, Shiga inhibitor 27.4, Cycloheximide cs 9.6, LmPK inh -13.2%, SARS PLP yeast 0.1% and Tb PYK inh 0.0%.
`CCOC(=O)CCCCCC(=O)Nc1ccc2c(c1)C(=O)N([C@H](C)CO)C[C@@H](C)[C@@H](CN(C)C(=O)CCC(F)(F)F)OCCCC[C@H](C)O2` gave Tb PYK inh -12.8%.
For C=C(C)CSc1nnc([C@@H]2CCCN2)o1 the results were NS1 inh 6.8%, Shiga inhibitor 8.2, Cycloheximide cs -2.1, LmPK inh -7.7%, SARS PLP yeast -0.1% and Tb PYK inh 3.2%.
Screening Cc1ccc(C(=O)N2CCN(C)CC2)cc1[N+](=O)[O-] returned NS1 inh 3.7%, Shiga inhibitor -5.1, Cycloheximide cs -2.4, LmPK inh -9.9%, SARS PLP yeast 1.4% and Tb PYK inh -1.8%.
`N#Cc1c(/N=C/c2ccc(Br)s2)sc2c1CCC2` gave NS1 inh 5.1%, Shiga inhibitor 15.0*, Cycloheximide cs 25.0, LmPK inh 5.2%, SARS PLP yeast -20.3% and Tb PYK inh -7.4%.
Screening CCOc1ccc(S(=O)(=O)N2CCC(C(=O)OC(C)C(=O)N3CCOCC3)CC2)cc1 (centres undefined) returned SARS PLP yeast 6.8% and Tb PYK inh -3.5%.
Screening O=C(Nc1ccc(Br)cc1)c1cc(Br)cc(Br)c1O returned Shiga inhibitor 93.0*, Cycloheximide cs 41.8* and Tb PYK inh -6.2%.
For CC(C)(C)c1ccc(C(=O)NCCN2CCCC2)cc1 the results were NS1 inh 0.4%, Shiga inhibitor -4.2, Cycloheximide cs 1.7, LmPK inh -1.4%, SARS PLP yeast 0.6% and Tb PYK inh -9.5%.
